Compound activity as filed in PubChem.
This is a sample that favours compounds with a hit; in the whole collection about 0.47% have one here.
Anesthetic bind: binds horse apoferritin like a general anesthetic | apoferritin/1-aminoanthracene competitive binding, fluorescence | Potency, µM (highest dose often 77.5 µM), inactives show at the highest dose activity change, negative = displacement, hits mostly inhibitors | hit rate 0.074% among 350,000; also: potency is read from the fitted curve at half-maximal effect; % is scaled to controls: 0 for no effect and ±100 for the full control effect; nearly all actives have a fitted effect of over 20% in size
Target sequence (P02791 2-175 limits assumed): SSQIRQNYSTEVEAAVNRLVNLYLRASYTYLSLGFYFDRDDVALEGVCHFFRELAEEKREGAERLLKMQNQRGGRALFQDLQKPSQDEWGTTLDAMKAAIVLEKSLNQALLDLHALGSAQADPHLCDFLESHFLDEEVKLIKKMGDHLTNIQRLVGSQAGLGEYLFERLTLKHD
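In PBS, apoferritin at 10 uM is loaded with 1-AMA from a 50% saturated solution. After 10 min of compound exposure at ambient temperature, reduced 535 nm fluorescence indicates probe displacement.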
CCT modulator: changes cytosolic chaperonin activity | hit rate 0.3% among 360,000 | purified chaperonin ATPase assay, HTRF ADP detection, 30 min | activity change, % (no concentration beside the values), hits read low; in the data active = activity change below about -30%; also: % is scaled to controls: 0 for no effect and ±100 for the full control effect
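Nucleotide hydrolysis assay: TRiC at 20–40 nM final (set by batch activity) with 10 uM ATP, 30 min at 37 °C, in presence of 76 uM compound. Detection by competitive ADP HTRF, 30 min ambient.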
MmCpn inh: inhibitors of Methanococcus maripaludis chaperonin TRiC (MmCpn) | Potency, µM (highest dose often 76.9 µM), for the others: at the highest dose activity, negative = inhibition, hits mostly inhibitors | hit rate 0.031% among 330,000 | purified Mm-Cpn ATPase, ADP Transcreener TR-FRET; also: potency is read from the fitted curve at half-maximal effect; % is scaled to controls: 0 for no effect and ±100 for the full control effect; nearly all actives have a fitted effect of over 80% in size
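Eu-cryptate anti-ADP/ADP-d2 competition gives a ratio inversely related to ADP. Enzyme at 25 nM was pre-exposed to compound for 10 min, then given 10 uM ATP for 30 min, 37°C throughout.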
A-T KAP1 phos: candidate therapy for ataxia-telangiectasia; F2112 A-T fibroblasts, KAP-1 phosphorylation AlphaLISA; neocarzinostatin DNA damage 30 min before lysis; Potency, µM (series often up to 57.5 µM), for the others: top-dose activation, usual class: activators; hit rate 0.19% among 320,000; AID 485349; also: potency is read from the fitted curve at half-maximal effect; % of control where 0% means no effect; nearly all actives have a fitted effect of over 45% in size
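ATM-like activity read as KAP-1 phosphorylation via AlphaLISA donor/acceptor antibody pairs after lysis and 6 hr at 25C. Cells were ATM-null patient fibroblasts (F2112, hTERT), dosed 60 min, then exposed to the DSB inducer NCS for 30 min.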
* marks the source's active call; other numbers are inactive results. Unless noted, calls follow the shape of the dose curve; as a rule, active = well fitted curve in the direction sought with a large enough effect; inconclusive = small, poorly fitted or top-dose-only effect, or another doubt; inactive = no such curve, though single readings can be large; an effect the other way counts as inactive or inconclusive.

For CCCCCCCCCCCCCC[C@@H](O)[C@@H](O)[C@@H](N)CO the results were Anesthetic bind -6%.
For Cc1ccc(Nc2nnc(-c3ccc(C)c(S(=O)(=O)N4CCOCC4)c3)c3ccccc23)c(C)c1 the results were Anesthetic bind -14%.
O=C(Nc1nnc(N2CCCCCC2)s1)Nc1cc(F)ccc1F was read as Anesthetic bind 2%.
`O=C(O)COc1ccccc1C(Nc1ccccn1)c1cc(Cl)c2cccnc2c1O` (stereo unspecified) gave Anesthetic bind -8%, CCT modulator -4, MmCpn inh -25% and A-T KAP1 phos -4%.
Screening CCN(CC)c1ccc2cc(S(=O)(=O)c3ccc(Cl)cc3)c(=O)oc2c1 returned Anesthetic bind 6%, CCT modulator -1, MmCpn inh 0% and A-T KAP1 phos 25µM*.
Screening CCn1c(SCC(=O)Nc2sc3c(c2C#N)CCCC3)nnc1-c1ccco1 returned Anesthetic bind inconclusive, CCT modulator -4, MmCpn inh 1% and A-T KAP1 phos -5%.
Cc1ccc(Nc2nc(N)c([N+](=O)[O-])c(N3CCC(C)CC3)n2)cc1C was read as Anesthetic bind -14%, CCT modulator -4, MmCpn inh 2% and A-T KAP1 phos 32µM*.
Cc1cccc(OCCCn2ccnc2)c1 was read as Anesthetic bind 8%, CCT modulator -14, MmCpn inh 3% and A-T KAP1 phos 13%.
CC(=O)Nc1ccc(S[C@@H](CCN2CC[C@H](C(C)(C)C)CCC2=O)c2ccccc2)cc1 was read as CCT modulator -36*, MmCpn inh -2% and A-T KAP1 phos 1%.
For COc1ccc(CNc2oc(/C=C/c3cccc(OC)c3)nc2C#N)cc1 the results were Anesthetic bind 264%.
For COc1cnn(-c2ccc(F)cc2)c(=O)c1Br the results were Anesthetic bind -1%, CCT modulator -66*, MmCpn inh -22% and A-T KAP1 phos 4%.
Cc1cc(S(=O)(=O)Nc2cc3c(cc2N2CCOCC2)n(C)c(=O)c(=O)n3C)ccc1F was read as Anesthetic bind -11%.
Screening Cc1ccccc1-c1cc2nc(OCC3CCCO3)n(C)c(=O)c2s1 (stereo unspecified) returned CCT modulator 0.
For c1ccc(CC2CCN(c3nc4ccccc4n4nnnc34)CC2)cc1 the results were Anesthetic bind -2%, CCT modulator -32*, MmCpn inh 0% and A-T KAP1 phos 5%.
CCN1/C(=C/C=C/C=C/c2sc3ccccc3[n+]2CC)Sc2ccccc21 was read as Anesthetic bind inconclusive, MmCpn inh 32µM* and A-T KAP1 phos 32µM*.
CSCC[C@H](NC(=O)[C@@H]1CCCN1C(=O)[C@H](CCCN=C(N)N)NC(=O)[C@H](CC(C)C)NC(=O)[C@@H]1CCCN1C(=O)[C@@H](NC(=O)[C@@H](N)CCC(N)=O)C(C)C)C(=O)N[C@H](C(=O)N[C@@H](Cc1ccc(O)cc1)C(=O)N[C@@H](CCCCN)C(=O)O)[C@@H](C)O was read as Anesthetic bind 3%.
CC(=O)c1ccc(OCc2cc(C(=O)N3CCCCCCC3)no2)cc1 was read as Anesthetic bind 5µM*, CCT modulator -2, MmCpn inh 2% and A-T KAP1 phos -1%.
O=C(NCc1ccccn1)Nc1cccc(Cl)c1 was read as Anesthetic bind inconclusive, CCT modulator -42*, MmCpn inh -2% and A-T KAP1 phos 7%.
O=C(O/N=C/c1ccc2c(c1)OCO2)c1ccc([N+](=O)[O-])cc1 was read as Anesthetic bind -2%, CCT modulator -31*, MmCpn inh -15% and A-T KAP1 phos 1%.
For O=C(OCc1nnc(-c2cccs2)o1)c1cccnc1Cl the results were CCT modulator 1, MmCpn inh -1% and A-T KAP1 phos -6%.
Screening O=C(O)c1ccc(-c2ccc3cc(C45CC6CC(CC(C6)C4)C5)c(O)cc3c2)cc1 returned Anesthetic bind -5%.
OCCCNc1nc(-c2ccccc2)c2cc(Br)ccc2n1 was read as Anesthetic bind 71%, CCT modulator -2, MmCpn inh -4% and A-T KAP1 phos 40µM*.
`Cn1nc([N+](=O)[O-])nc1N1CCOCC1` gave Anesthetic bind 1%, CCT modulator -44*, MmCpn inh -3% and A-T KAP1 phos -7%.
Screening CC1=C/C(=C\C=C(C#N)C#N)N(C)c2ccccc21 returned Anesthetic bind -13%, CCT modulator -1, MmCpn inh -1% and A-T KAP1 phos 13µM*.
